Several values for one entry are separate records, joined by “and”; a condition that tells them apart may be missing. Identical values can stand only once. About 260 (0.076%) of roughly 340,000 compounds were called active. Many of the other results were omitted from the sample, so actives are more common in it than they were. Unmarked numbers belong to inactive results.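 The calls were made as follows: active = highest replicate inhibition at or above 60% at 9 µM, even if other replicates fall short; inactive = all replicates below 60% inhibition.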

The assay relates to Kaposi's sarcoma herpesvirus LANA C-terminal domain (residues 932-1162) DNA binding. In words: blockers of LANA C-terminal domain DNA interaction – biochemical, fluorescence polarization, FAM-LBS DNA, MBP-C-LANA, single point, primary screen (AID 504423).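 Also: 0% = neutral control wells and 100% = 4 µM acridine orange control.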 As to conditions: at 9 µM, stronger effect = higher value. A general note: Fluorescence polarisation rises when a labelled molecule tumbles more slowly, as on binding a larger partner.
The inhibition is the change of the read-out against control, counted positive when it falls. Turning to `CCC1OC(c2ccc([N+](=O)[O-])cc2)=Nc2ccccc21` (stereo not given), the inhibition was 1.55%.

With `c1ccc2c(NC3C4CC5CC(C4)CC3C5)nc(N3CCOCC3)nc2c1` (stereo not given), the inhibition is 0.795%. Next, `O=C1CCCc2c1[nH]c1ccc(Br)cc21`: -0.926%; `CCC1C(=O)NCCN1C(=O)c1ccc2nc(Cc3ccc(OC)cc3)oc2c1` (stereo not given): -0.899%; `CCOc1ccc(NC(=O)c2cccc3c2C(=O)N(CC2CCCO2)C3)cc1` (stereo not given): -0.819%. For the compound `O=S(=O)(c1ccc(-c2ccccc2)cc1)N1CCCC1`, the inhibition is 1.28%. Next, `Cc1ccccc1OCC(=O)NNC(=O)c1cc(S(=O)(=O)N(C)C)ccc1N1CCCC1`: -0.594%; `COC(=O)C1=C(O)/C(=C/c2ccc(OCC(=O)Nc3ccccc3)cc2)N=C1C`: 0.272%. Next, `CCC(Sc1nncn1C)C(=O)Nc1nnc(-c2ccc(Cl)cc2)s1` (stereo not given): -3.46%.

As for `COc1ccc(/C(=N\O)c2nccc3cc(OC)c(OC)cc23)cc1OC`, the inhibition was 0.0523%. The value for `COc1cc(/C=C/C(=O)O)cc(S(=O)(=O)Nc2ccccc2SC)c1OC` was 2.56%. Take `CCN(CC(=O)Nc1ccc(OC)cc1)C(=O)c1ccc(Cl)c(S(=O)(=O)N2CCCC2)c1`: the inhibition was 3.81%. For the compound `CCC(CC)C(=O)Nc1cc(C(=O)OC)cc(C(=O)OC)c1`, the inhibition is -1.15%. The value for `Cc1ccc2c(c1)N(CC(=O)N1CCCc3ccccc31)C(=O)C(C)O2` (stereo not given) was 2.64%; that for `CCOC(=O)CC(NC(=O)C1c2ccccc2Oc2ccccc21)c1ccc(C)cc1` (stereo not given) was 1.2%. Next, `COc1ccc(C2C(C#N)=C(N)Oc3cc(N)ccc32)cc1OC` (stereo not given): -0.0442%; `CC(C)n1c(NCc2c[nH]c3ccccc23)nc2ccccc21`: -1.36%. The value for `O=C(c1ccccc1)N1CCC(CC2CC(c3ccc(Cl)cc3)=NO2)(C(=O)NCC2CCCCC2)CC1` (stereo not given) was 2.87%; that for `CN(CCOc1ccc(CC2SC(=O)NC2=O)cc1)c1ccccn1` (stereo not given) was 14.3% and -2.59%.

Consider `Fc1ccccc1Cc1ccc(Cl)nn1`, for which the inhibition was -0.587%. Next, `CCN(Cc1ccccc1)C(=O)Cc1ccc(OC)c(S(=O)(=O)N2CCOCC2)c1`: -0.86%; `CC(=O)Nc1ccc(S(=O)(=O)N(C)CC(=O)NCCC2=CCCCC2)cc1`: 0.609%. Next, `Cc1ccccc1CN1C[C@@H]2C[C@@H](c3cn(C)nc3-c3ccccc3)N3CCC[C@@]23C1=O`: -1.95%; `Oc1ccc2ccc3cccc[n+]3c2c1`: 141% (active); `CC1(c2nnc(-c3ccncc3)o2)CC(c2cccnc2)=NO1` (stereo not given): -1.07%. On to `COCCCN(C(=O)Cn1ncc2c(=O)oc3ccc(C)cc3c21)C(C)c1ccncc1` (stereo not given), for which the inhibition was 1.23%. For `O=C1OC(Oc2ccc(Br)cc2)(c2ccccc2)c2ccccc21` (stereo not given), the inhibition was -1.96%. The value for `c1ccc(CNc2ncnc3[nH]ncc23)cc1` was -0.81%; that for `O=C1COc2ccc(C(=O)COC(=O)c3cccnc3Cl)cc2N1` was 4.34%; that for `CCOc1ncccc1C(=O)NCCc1ccc(OC)cc1` was 0.452%. Next, `COCCNC(=O)C1CCN(S(=O)(=O)c2ccc3c(c2)OCCO3)CC1`: -0.000473%. With `Cc1nn(C)cc1N1C(=O)c2cccc3c(N)ccc(c23)C1=O`, the inhibition was 73% (active).

For `CCCn1c(N)c(C(=O)CSc2nc3ccccc3c(=O)n2-c2ccc(OC)cc2)c(=O)[nH]c1=O`, the inhibition was 0.469%.

Regarding `O=C(c1ccco1)N(Cc1nc2ccccc2c(=O)[nH]1)C1CCCC1`, the inhibition is 1.54%.

As for `c1ccc(CSc2ncnc3c2sc2nc(N4CCOCC4)c4c(c23)CCCC4)cc1`, the inhibition was 0.637%.

As for `Cc1nc(NC(=O)CCC(=O)O)sc1C(=O)N(C)C`, the inhibition is -0.461%. Next, `CCN(CC)P(=O)(/C(Cl)=C\Nc1c(C)n(C)n(-c2ccccc2)c1=O)N(CC)CC`: -1.51%. Regarding `O=C(C1CCN(S(=O)(=O)c2ccc(Br)s2)CC1)N1CCN(C2CCCCC2)CC1`, the inhibition was -0.326%. On to `CC1CCN(C(=O)c2ccccc2NC(=O)Cc2ccccc2)CC1`, for which the inhibition is 2.17%. The value for `Cc1ccc(NC(=O)Cn2cccc2C2=NC(c3ccccc3)CO2)c(C)c1` (stereo not given) was 0.882%. The value for `CC(=O)c1ccc(N2C(=NC(=O)C(C)C)SC3CS(=O)(=O)CC32)cc1` (stereo not given) was -0.954%; that for `CCC(C)(C)NC(=O)C(c1ccccn1)N(C(=O)c1csnn1)c1ccccc1` (stereo not given) was -0.461%. The value for `O=C(CSc1ccsc1[N+](=O)[O-])N1CCCCC1` was 1.32%; that for `CC(OC(=O)/C=C/c1ccccc1)C(=O)Nc1ccc(C(N)=O)cc1` (stereo not given) was 2.44%.

With `CC(=O)c1nnn(-c2ccc(Cl)cc2C#N)c1C`, the inhibition is -3.28%.

These data come from PubChem BioAssay AID504423 (Broad Institute, 2011).
